High-throughput results (PubChem BioAssay)
ST2 inh: IL1RL1 inhibition | Q01638 | AlphaLISA ST2-Fc/biotin-IL-33 interaction, 1 h | inhibition, % for hits at 17 µM | AID 1259354 | 78,000 tested, 2.3% active; in the data active = inhibition above about 30%
Target sequence (Q01638 whole entry, looked up): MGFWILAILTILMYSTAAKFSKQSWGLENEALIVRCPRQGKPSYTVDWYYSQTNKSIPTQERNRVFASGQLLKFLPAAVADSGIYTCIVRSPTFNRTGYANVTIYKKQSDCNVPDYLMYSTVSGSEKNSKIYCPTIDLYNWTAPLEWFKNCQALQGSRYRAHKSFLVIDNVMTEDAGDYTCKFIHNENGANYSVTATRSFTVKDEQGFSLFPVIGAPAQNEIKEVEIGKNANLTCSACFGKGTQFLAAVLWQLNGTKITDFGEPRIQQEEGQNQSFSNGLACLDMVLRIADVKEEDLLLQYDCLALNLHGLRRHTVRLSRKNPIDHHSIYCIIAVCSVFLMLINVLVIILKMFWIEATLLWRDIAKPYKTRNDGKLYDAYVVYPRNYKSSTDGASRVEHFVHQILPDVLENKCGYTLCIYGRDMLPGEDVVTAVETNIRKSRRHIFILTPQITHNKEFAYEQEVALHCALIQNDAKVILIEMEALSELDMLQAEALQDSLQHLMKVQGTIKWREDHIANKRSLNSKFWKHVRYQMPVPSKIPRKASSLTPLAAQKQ
Starred values were filed as active, the others as inactive; i = inactive; ! = repeats disagree. The sample as a whole holds a higher share of hits than the screen did.

SMILES	ST2 inh
CCOc1ccccc1NS(=O)(=O)c1cc(Br)cc2c1N(C(=O)CC)CC2	i
O=C(Nc1ccc(N2CCCC2)cc1)c1ccc(F)cc1	57.0%*
O=C(Nc1ccc([N+](=O)[O-])cc1Cl)c1ccccc1	i
N#Cc1nc(COc2ccccc2Cl)oc1N1CCCCC1	65.0%*
CC(C)n1cc(-c2c(-c3ccccc3)ncn2CCc2cnc[nH]2)cn1	i
CC1CCCN(S(=O)(=O)c2ccc3c(c2)CCN3C(=O)C2CC2)C1 (centres undefined)	i
COc1ccc(C(=O)Cn2c(=O)n(Cc3ccccc3)c(=O)c3cc(OC)c(OC)cc32)cc1	i
N#C/C(=C/c1ccc(F)cc1)c1nc(-c2ccccc2)cs1	56.0%*
O=C(CCNC1CCC2(CCNCC2)CC1)Nc1ccc(F)cc1	i
COc1ccccc1N1C(=O)C2C(c3cccs3)NC(Cc3ccccc3)(C(=O)O)C2C1=O (centres undefined)	i
Cc1cccc2ncc(C(=O)N[C@H]3C[C@H]4CN(C)CCN4C3)c(=O)n12	i
Cc1ccccc1C1=N/C(=C\c2ccco2)C(=O)O1	44.0%*
Cn1ccnc1CN1CCCC(CNC(=O)NC2CCCC2)C1 (centres undefined)	i
NC(=O)c1ccc(NC(=O)c2ccc(F)cc2)cc1	i
CCOc1ccc(C(=O)Nc2ccc(Nc3nc(C)cc(Nc4ccc(OC)cc4)n3)cc2)cc1	30.0%*
CN1/C(=C\C=C2C(=O)CC(C)(C)CC2=O)C(C)(C)c2ccccc21	i
Nc1ccc(CCc2nc3ccc(N)cc3[nH]2)cc1	i
COc1ccc(N(CN2C(=O)c3cccc([N+](=O)[O-])c3C2=O)C(C)=O)cc1	i
COc1ccc(C2CC(c3cccs3)=NN2C(=O)CSc2c[nH]c3ccccc23)cc1 (centres undefined)	i
Cc1ccc(-n2c(SCC(=O)NCCc3ccccc3)nc3c(c2=O)SCC3)cc1	31.0%*
CNC(=O)c1cc2c(cn1)[nH]c1ccccc12	i
CN1CCCN(Cc2cccc(F)c2)CC1	i
Cc1cccn2c(=O)c3cc(C(=O)Nc4ccccc4F)sc3nc12	35.0%*
COc1ccc(-c2cc(=O)c3cc(Br)ccc3o2)cc1OC	31.0%*
Cc1c(C(c2ccccc2)c2c(C)n(C)n(-c3ccccc3)c2=O)c(=O)n(-c2ccccc2)n1C	i
SMILES	ST2 inh
CCCn1cnc2sc(C(=O)Oc3ccc(F)cc3)c(C)c2c1=O	i
Cc1ccc(-c2nnc([C@H]3CCN(Cc4cn(C)c5ccccc45)C3)o2)cc1	i
COc1ccccc1-c1ncnn1-c1sc2c(c1C#N)CCCCC2	48.0%*
Cc1ccc(NCN2C(=O)c3ccccc3C2=O)c(C)c1	i
O=C(C1CC1)N1CCc2cc(Br)cc(S(=O)(=O)NCc3cccnc3)c21	i
COc1ccccc1-n1c(SCc2ccccc2)nc2c(c1=O)SCC2	i
CCNc1ccnc(-c2cccc3[nH]ccc23)n1	i
Cc1nc2sccn2c1C(=O)N1[C@H]2CCNC[C@@H]1CC2	i
O=C(c1c(F)cccc1F)N(c1ccc(Br)cc1)C1C=CS(=O)(=O)C1 (centres undefined)	i
COc1ccccc1S(=O)(=O)Cc1ccc(C(=O)NCCCN2CCOCC2)o1	i
NC(=O)c1csc(-c2cc(NC3CCCC3)nc3[nH]ccc23)n1	i
O=C(Nc1ccccc1C1CC1)c1ccc(Cl)cc1	i
O=C(Nc1ccc(N2CCOCC2)cc1)c1ccc(Br)cc1	i
COc1cc(C)c2c(=O)c(Oc3ccccc3)c(C(F)(F)F)oc2c1	i
CC(O)c1cccc(-c2cc(NC3CCNCC3)nc3[nH]ccc23)n1 (centres undefined)	46.0%*
CCc1ccc(-c2nc(CSCC(=O)NC(C)CC)c(C)o2)cc1 (centres undefined)	i
O=C1NC(=O)/C(=C/c2ccc(-c3cc([N+](=O)[O-])ccc3Cl)o2)S1	i
CCOC(=O)N1CCN(C(=O)CN(C)S(=O)(=O)c2ccc(Br)cc2)CC1	i
COc1ccc(Nc2ncnc(N)c2[N+](=O)[O-])cc1OC	i
COc1ccc(NC2=CC(=NS(=O)(=O)c3ccc(C)cc3)c3ccccc3C2=O)cc1	92.0%*
CC1=CC(=O)C=C(C)C1=NOC(=O)/C=C\c1ccccc1	35.0%*
CC(C)NC(=O)[C@@H]1C[C@@H](N)CN1Cc1cc(C(C)C)no1	i
NC(=O)[C@H](Cc1cccs1)NC(=O)C1=C[C@@H](NC(=O)c2ccc(F)c(Cl)c2)[C@@H](O)[C@H](O)C1	i
C=CCOc1ccc(C2C(C#N)=C(N)OC(C)=C2C(=O)OCC)cc1 (centres undefined)	i
O=C(c1ccc(C2CCCO2)s1)N1C[C@@H]2[C@H](C1)[C@H]1CC[C@@H]2O1 (some centres undefined)	i
SMILES	ST2 inh
N#C/C(=C\c1ccc(F)cc1)c1nc(C2CC2)cs1	52.0%*
C=CCN(CC=C)C(=O)CN1CCN(S(=O)(=O)CC)CC1	i
c1ccc(OCCCN2CCOCC2)cc1	i
NC(=O)c1ccccc1	i
Cc1ccc(C2=NN(C(=O)CCC(=O)O)C(c3ccc(Br)cc3)C2)cc1 (centres undefined)	38.0%*!
O=C(O)CCC(=O)Nc1ccc(C(=O)O)cc1	i
Cn1c2c(c(=O)[nH]c1=O)C(c1ccc([N+](=O)[O-])o1)C1=C(N2)c2ccccc2C1=O (centres undefined)	i
O=C(Nc1ccc(S(=O)(=O)N2CCCC2)cc1)C(F)(F)F	i
CCN1CCN(Cc2ccc(-c3ccccc3)cc2)CC1	i
CCN(Cc1nc(COC)no1)C(=O)Cc1c[nH]c2ccccc12	i
CCOc1ccc(N2C(=O)S/C(=C\c3ccc(OC)cc3)C2=O)cc1	i
COCCCN1C(=O)C(O)=C(C(=O)c2ccc(C)o2)C1c1ccc(OC)cc1 (centres undefined)	i
O=C1CC(c2ccccc2)=Nc2ccccc2N1	i
Cc1c(Cl)cccc1N=Cc1nc(-c2ccccc2)oc1O	i
COc1ccccc1NC(=O)N1CCCN(CC2CC2)C(C(C)C)C1 (centres undefined)	i
COc1ccccc1NC(=O)c1cnc2scc(C)n2c1=O	i
CCS(=O)(=O)Nc1ccc(C(=O)N2CCC(COC)C2)cc1 (centres undefined)	i
NC[C@@H]1OC(O[C@H]2[C@@H](O)[C@H](O[C@@H]3[C@@H](O)[C@H](N)C[C@H](N)[C@H]3O[C@H]3O[C@H](CO)[C@@H](O)[C@H](O)[C@H]3N)O[C@@H]2CO)[C@H](N)[C@@H](O)[C@@H]1O (some centres undefined)	i
COc1cccc(CN2Cc3ccccc3N(CC(=O)NCC3(N4CCOCC4)CCCC3)C2=O)c1	i
COc1ccc(/C=C2\SC(=O)N(c3cccc(C)c3)C2=O)cc1	i
CSCc1nnc(NC(=O)c2ccc(S(=O)(=O)N(C)C3CCCCC3)cc2)o1	i
Cc1cccn2c(=O)c3cc(C(=O)N4CC(C)OC(C)C4)n(C)c3nc12 (centres undefined)	i
Cc1cc(C=C2C(=O)N(C)C(=O)N(C)C2=O)c(C)n1-c1ccc(Cl)c(Cl)c1	i
Cc1ccc(NS(=O)(=O)c2cccc3c2C(=O)c2ccccc2C3=O)c(C)c1	64.0%*
Oc1c(C=NCc2ccc(Cl)cc2Cl)[nH]c2ccc(Br)c(Cl)c12	i
SMILES	ST2 inh
Cn1c(=NC(=O)c2ccc(S(=O)(=O)N3CCCC3)cc2)sc2cc(Cl)ccc21	i
NC(=O)[C@H](Cc1ccc(O)cc1)NC(=O)C1=C[C@@H](NC(=O)c2cnccn2)[C@@H](O)[C@H](O)C1	44.0%*
Cc1nc(CCN(C)C(=O)c2cccc(NCc3ccc(C)s3)c2)no1	i
Cc1ccc2c(c1)N(C(C)C(=O)NCc1cccnc1)C(=O)CO2 (centres undefined)	i
NC(=O)c1cnc2n1CCN(C(=O)c1ccccc1N1CCOCC1)C2	i
O=C(Nc1cnc2n1CCCC2)c1ccc(CSc2ncccn2)o1	i
N#Cc1c(N)n(-c2ccc(Cl)cc2)c2nc3ccccc3nc12	i
COc1cccc2cc(C(=O)NC(C)=O)c(=Nc3ccccc3F)oc12	33.0%*
COc1ccc(C2CC(=O)n3nc(-c4ccc(C)cc4)nc3S2)cc1 (centres undefined)	i
